This note sets out measurements from PubChem BioAssay (NCATS).

Several values for one entry are separate records, joined by “and”; a condition that tells them apart may be missing. Identical values can stand only once. Values without a mark were called inactive. Inconclusive results are not listed. Activity calls are given as the source filed them. Unless noted, calls come from the whole dose curve; as a rule, active = well fitted curve in either direction with a large enough effect (not every such curve was filed as active); inconclusive = small, poorly fitted or top-dose-only effect, or another doubt; inactive = flat fitted curve, though single readings scatter. A value given as a limit tells only on which side of the number the result lay.

A short description of assay [1]: AP1 Signaling Pathway (AID 357).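 Note: ME-180 reporter cells stimulated with EGF at its EC50 level; % is set by controls: 0 for no effect and ±100 for the full control effect.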 The essentials:
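A ratiometric CCF4 readout (405 nm excitation; 460 and 530 nm emission) quantified AP-1-driven beta-lactamase in ME-180 cells after 5 h with compound and EC50 EGF; AC50 values were derived for activators and inhibitors.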

In assay [2] the target is Cytochrome P450 1A2 (Homo sapiens) (UniProt P05177). Briefly: p450-cyp1a2 (AID 410; calls by dose curve; note: potency is the fitted concentration of half-maximal effect;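 for activity change, negative = inhibition: -100% = full effect of reference inhibitor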). The essentials: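 O-Demethylation of luciferin 6' methyl ether by human CYP1A2 is monitored as luciferase luminescence. Substrate sits at Km (100uM); enzyme is 20nM. Values are scaled to 57 uM furafylline as maximal inhibition.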
Assay [3] can be described thus: Cell Viability - BJ (AID 421; calls by dose curve;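 note: potency is the fitted concentration of half-maximal effect; cells exposed to compound for 40 hours at 37 °C before readout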). The following applies: BJ fibroblast viability, qHTS. In outline:
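Luminescent ATP signal (CellTiter-Glo, 20 min at room temperature) served as the read-out of viable BJ cells after 40 hours of compound treatment. Responses were scaled between DMSO and 100 uM tamoxifen, and AC50 values were obtained by Hill modeling.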
(In qHTS, concentration-response curves come from the screen itself.)

Assay [4] can be described thus: Cell Viability - Hek293 (AID 427;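 active = compounds whose dose-response curve shows a full or clear partial loss of cell viability, called from curve shape rather than a numeric limit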;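 note: potency is the fitted concentration of half-maximal effect; cells exposed to compound for 40 hours at 37 °C before reading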). The conditions noted are these: qHTS. The essentials:
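Luminescent ATP read-out (CellTiter-Glo, 20 min RT) after 40 hr compound exposure at 37 °C in complete medium. Signal normalized to DMSO (basal) and 100 uM tamoxifen (100% inhibition); concentration-response fitted with the standard Hill equation to give AC50.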

Assay [5] is described as follows: Cell Viability - HepG2 (AID 433; calls by dose curve;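 note: potency is the fitted concentration of half-maximal effect; potency for ATP loss meaning cytotoxicity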). The conditions noted are these: qHTS. The essentials:
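Read-out is luciferase-based quantitation of cellular ATP as a measure of viable HepG2 cells after 40 h treatment at 37 °C. Signal decrease is scaled between DMSO-only and 100 uM tamoxifen controls, with AC50 fitted by the Hill equation.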

Assay [6] is described as follows: Cell Viability - MRC5 (AID 434; calls by dose curve;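 note: potency is the fitted concentration of half-maximal effect; potency reflects cytotoxicity seen as loss of intracellular ATP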). The conditions noted are these: MRC5 lung fibroblast viability, qHTS. In outline:
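ATP luminescence read-out (CellTiter-Glo, 20 min RT) after 40 hr, 37 °C compound exposure of 1500 MRC5 cells/well. Data normalized to DMSO (basal) and 100 uM tamoxifen (100% inhibition); AC50 from standard Hill equation.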

Assay [7] can be described thus: NFAT Signaling Pathway (AID 444).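 Note: carbachol stimulus at about its EC50 of 1 µM final; % is set by controls: 0 for no effect and ±100 for the full control effect.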 The following applies: Jurkat NFAT-bla M1, carbachol, beta-lactamase ratio, 5 h. The essentials: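 Jurkat cells with NFAT-driven β-lactamase reporter and co-expressed M1 receptor, stimulated with carbachol (final 1 uM, ~EC50), compound titration, 5 h at 37 °C. CCF4 loaded 1 h at RT; 460/530 nm ratio gave %activity and AC50.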
Assay [8] can be described thus: Stat Signaling Pathway (AID 446).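 Note: ME-180 cervical cancer cells given 40 pM IL-6 alongside compound; SIE-controlled beta-lactamase reporter measured as 460/530 nm FRET emission ratio; % is set by controls: 0 for no effect and ±100 for the full control effect.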 The essentials: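 Compound effects on IL-6-induced STAT reporter activity were measured in ME-180 cells. After overnight culture, cells were co-treated with 40 pM IL-6 for 5 hrs before beta-lactamase substrate loading at room temperature.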
Assay [9] deals with Glucocorticoid receptor (Homo sapiens) (UniProt P04150). The assay is described as follows: GR-GFP Redistribution (AID 450;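 active = compounds whose dose series gives a full or clear partial fitted curve of increased nuclear translocation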; note: potency is the fitted concentration of half-maximal effect). The following applies: U2OS GR-GFP nuclear translocation, laser cytometry, 2 h.
For assay [10] the target is unchanged. Briefly: GR-EFC Redistribution (AID 451; calls by dose curve; note: potency is the fitted concentration of half-maximal effect). The conditions noted are these: CHO-K1 GR-EFC translocation, beta-gal luminescence, 2 h. The essentials: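 CHO-K1 cells expressing nuclear EA and GR-ED fragments of b-gal; compounds titrated up to 46 uM final, 2 h at 37 C. GR nuclear translocation read as complemented b-gal luminescence after 1 h RT detection.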
Assay [11] deals with Mitogen-activated protein kinase 10 (Mus musculus) (UniProt Q61831). The assay is described as follows: JNK3 AlphaScreen Assay (AID 530).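 Note: kinase came from lysate of stimulated human HepG2 cells; signal reports phosphorylation of biotinylated GST-cJun 1-79 at Ser73 with 10 µM ATP; % is set by controls: 0 for no effect and ±100 for the full control effect.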 In outline:
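Activity was read by AlphaScreen after JNK3-containing HepG2 lysate (cytokine pre-activated) phosphorylated biotinylated GST-cJun with 10 uM ATP at room temperature. Phospho-Ser73 cJun antibody with Protein-A acceptor beads provided detection.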
In general terms: Alpha assays give light when donor and acceptor beads are brought close together.

Assay [12] in a line: Cell Viability - N2a (AID 540; active = well fitted curve in the direction sought with a large enough effect; an effect the other way counts as inactive or inconclusive;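 note: cells exposed to compound for 40 h at 37 °C; plate controls were DMSO alone for no effect and tamoxifen control for full effect; nearly all actives have a fitted effect of over 45% in size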). The following applies: N2a mouse neuroblastoma cell viability; activity change, negative = cytotoxicity: at 92.2 µM (top of the series). In outline: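 Cytotoxicity was scored as loss of cellular ATP in N2a cells, a mouse neuroblastoma line. Compounds are applied in a qHTS concentration series for 40 hr at 37 °C.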
Assay [13] can be described thus: Cell Viability - NIH 3T3 (AID 541; active = well fitted curve in the direction sought with a large enough effect; an effect the other way counts as inactive or inconclusive; note: nearly all actives have a fitted effect of over 25% in size; note: potency is the fitted concentration of half-maximal effect;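 for activity change, negative = cytotoxicity: plate controls were DMSO alone for no effect and tamoxifen positive control for full effect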). The conditions noted are these: NIH 3T3 cell viability, qHTS; activity change, negative = cytotoxicity: at 92.2 µM (top of the series). The essentials:
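Cells seeded at 1000/well, rested 5 hr at 37 °C, then dosed and incubated 40 hr at 37 °C. CellTiter-Glo added, 20 min room temperature, luminescence read. AC50 by Hill fit.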

The nature of assay [14]: Cell Viability - HUV-EC-C (AID 542; active = well fitted curve in the direction sought with a large enough effect; an effect the other way counts as inactive or inconclusive; note: % is set by controls: 0 for no effect and ±100 for the full control effect; nearly all actives have a fitted effect of over 35% in size). The essentials:
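Cells were seeded at 1000 per well and incubated 5 hr at 37 °C before compound addition. After 40 hr at 37 °C, CellTiter-Glo reagent was added for 20 min and luminescence read. AC50 values came from Hill-equation modelling.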

A short description of assay [15]: Cell Viability - SH-SY5Y (AID 544; active = well fitted curve in the direction sought with a large enough effect; an effect the other way counts as inactive or inconclusive; note: nearly all actives have a fitted effect of over 55% in size; note: potency is the fitted concentration of half-maximal effect;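 for viability change, negative = cytotoxic: 0% = DMSO alone and -100% = 100 µM tamoxifen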). The following applies: SH-SY5Y neuroblastoma cell viability; viability change, negative = cytotoxic: at 92.2 µM (top of the series). In outline: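 Cells were plated at 1500 per well and allowed 5 hr at 37 °C. Compounds were added across a concentration range and incubated 40 hr at 37 °C. CellTiter-Glo was added for 20 min at room temperature before luminescence reading.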

The target of assay [16] is 3',5'-cyclic-AMP phosphodiesterase 4B (Homo sapiens) (UniProt Q07343). The assay is described as follows: qHTS Assay for Inhibitors of PDE-IV (AID 607; active = well fitted activation curve with a large enough effect in the main read-out, with a control signal flat, not every such curve was filed as active; note: % of control where 0% means no effect). The essentials: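 ACTOne HEK293 cells carry a modified cAMP-gated CNG channel and express endogenous PDE4; plated 1000 cells/well, compounds up to 22.9 uM final. Membrane-potential dye fluorescence (ex 535/em 590) was read; parental cells received 10 uM forskolin + 100 uM RO 20-1724.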

Assay [17] is described as follows: Cell Viability - Jurkat (AID 426;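 active = dose-dependent loss of cell ATP signal giving a full or clear fitted curve, ranked by lower potency value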;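 note: potency is the fitted concentration of half-maximal effect; cells exposed to compound for 40 hours at 37 °C before ATP read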). The following applies: qHTS. The essentials: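 Cells of the human T-cell leukemia line Jurkat (E6-1) are seeded at 5000 per well, treated with compound across a concentration range for 40 hours at 37 °C, then lysed with CellTiter-Glo; luminescence reports ATP.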
Assay [18] can be described thus: Cell Viability - SK-N-SH (AID 435; calls by dose curve;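 note: potency is the fitted concentration of half-maximal effect; compound exposure lasted 40 h at 37 °C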). The conditions noted are these: SK-N-SH neuroblastoma cell viability qHTS. The essentials: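 Luminescent ATP signal served as the viability read-out after 40 hours of compound treatment of human neuroblastoma SK-N-SH cells. Concentration-response data, scaled between DMSO and 100 uM tamoxifen, gave AC50 values by standard Hill modeling.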

Assay [19] can be described thus: Cell Viability - Mesenchymal (AID 546; active = well fitted curve in the direction sought with a large enough effect; an effect the other way counts as inactive or inconclusive;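 note: cells exposed to compound for 40 hours before reading; 0% = DMSO only and -100% = 100 µM tamoxifen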). In outline:
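Human renal mesenchymal cells (glomerulus-derived), 1000 cells/well, 5 hr 37 °C pre-incubation; compound 40 hr, 37 °C; CellTiter-Glo, 20 min RT; luminescence; AC50 via Hill equation.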

Cytochrome P450 1A2 (Homo sapiens), sequence (P05177 whole entry, looked up): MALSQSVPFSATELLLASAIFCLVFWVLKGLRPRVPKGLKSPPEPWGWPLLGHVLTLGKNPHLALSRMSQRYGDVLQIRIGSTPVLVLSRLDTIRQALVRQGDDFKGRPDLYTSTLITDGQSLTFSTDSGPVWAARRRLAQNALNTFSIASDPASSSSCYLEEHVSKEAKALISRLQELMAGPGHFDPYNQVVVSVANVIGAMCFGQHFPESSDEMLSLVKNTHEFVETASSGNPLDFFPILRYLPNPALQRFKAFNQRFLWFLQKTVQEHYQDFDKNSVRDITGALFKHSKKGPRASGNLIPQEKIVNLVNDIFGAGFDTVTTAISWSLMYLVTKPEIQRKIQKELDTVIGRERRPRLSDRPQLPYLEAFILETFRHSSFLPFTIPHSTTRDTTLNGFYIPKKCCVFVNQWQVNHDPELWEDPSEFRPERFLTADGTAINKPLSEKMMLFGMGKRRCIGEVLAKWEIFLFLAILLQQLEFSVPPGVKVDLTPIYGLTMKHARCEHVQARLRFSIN
Glucocorticoid receptor (Homo sapiens), sequence (P04150 whole entry, looked up, the tested form may be a part): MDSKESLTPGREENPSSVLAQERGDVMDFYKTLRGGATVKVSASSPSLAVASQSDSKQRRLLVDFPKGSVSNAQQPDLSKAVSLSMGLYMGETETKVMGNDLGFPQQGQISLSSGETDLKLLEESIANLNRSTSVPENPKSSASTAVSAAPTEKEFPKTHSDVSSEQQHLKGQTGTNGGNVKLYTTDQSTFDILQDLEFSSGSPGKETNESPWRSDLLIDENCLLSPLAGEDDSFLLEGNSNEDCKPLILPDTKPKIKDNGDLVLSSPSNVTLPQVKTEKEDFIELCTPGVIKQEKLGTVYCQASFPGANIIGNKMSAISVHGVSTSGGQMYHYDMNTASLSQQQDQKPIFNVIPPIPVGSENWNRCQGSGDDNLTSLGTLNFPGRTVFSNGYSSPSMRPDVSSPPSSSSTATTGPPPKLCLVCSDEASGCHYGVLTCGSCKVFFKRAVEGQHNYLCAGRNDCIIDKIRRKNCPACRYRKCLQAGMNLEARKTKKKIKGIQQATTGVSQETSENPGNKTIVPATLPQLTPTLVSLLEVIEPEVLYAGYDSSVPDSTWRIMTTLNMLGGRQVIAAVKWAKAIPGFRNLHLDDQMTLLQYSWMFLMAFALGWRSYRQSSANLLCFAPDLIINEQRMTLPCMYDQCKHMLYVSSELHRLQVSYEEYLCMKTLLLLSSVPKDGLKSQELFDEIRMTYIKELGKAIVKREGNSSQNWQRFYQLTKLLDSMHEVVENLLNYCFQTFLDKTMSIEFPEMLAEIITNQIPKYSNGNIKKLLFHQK
3',5'-cyclic-AMP phosphodiesterase 4B (Homo sapiens), sequence (Q07343 whole entry, looked up): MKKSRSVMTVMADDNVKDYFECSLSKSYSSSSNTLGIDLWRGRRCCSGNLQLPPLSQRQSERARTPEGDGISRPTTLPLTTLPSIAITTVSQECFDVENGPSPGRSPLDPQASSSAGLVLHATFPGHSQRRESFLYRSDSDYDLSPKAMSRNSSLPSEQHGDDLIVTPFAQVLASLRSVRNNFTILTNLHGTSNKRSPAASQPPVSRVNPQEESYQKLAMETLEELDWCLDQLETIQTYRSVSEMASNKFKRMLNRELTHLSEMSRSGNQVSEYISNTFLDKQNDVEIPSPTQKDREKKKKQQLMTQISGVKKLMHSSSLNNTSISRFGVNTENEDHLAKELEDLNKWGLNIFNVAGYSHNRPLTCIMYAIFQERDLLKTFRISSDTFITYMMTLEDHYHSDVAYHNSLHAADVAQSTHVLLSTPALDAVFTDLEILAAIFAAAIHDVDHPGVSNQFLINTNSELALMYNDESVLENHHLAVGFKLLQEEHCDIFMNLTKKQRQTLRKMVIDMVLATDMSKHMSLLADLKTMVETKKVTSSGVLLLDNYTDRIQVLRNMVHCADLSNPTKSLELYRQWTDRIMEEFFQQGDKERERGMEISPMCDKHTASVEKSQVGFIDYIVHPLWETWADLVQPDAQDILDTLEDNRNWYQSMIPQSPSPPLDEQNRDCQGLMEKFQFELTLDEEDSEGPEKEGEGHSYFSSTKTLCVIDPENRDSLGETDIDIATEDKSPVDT

`O=c1c(-c2ccc(O)cc2)coc2cc(O)cc(O)c12`: the compound was called inactive in [1], in assay [8], in assay [11] and in assay [14]. For the same compound, the Potency in assay [2] is 10 µM (active) and 5.01 µM (active); in [3] it was greater than 92 µM; in assay [4], greater than 92 µM; in assay [5], greater than 92 µM; in [6] it was greater than 92 µM; in [9], greater than 46 µM. Moreover, the figures for the Potency in assay [10] and in assay [13] were greater than 46 µM and 25.1 µM (active), respectively. Besides, the activity change, negative = inhibition in [7] (at 38 µM (top of the series)) is -8.04%. For the same compound, the activity change, negative = cytotoxicity in assay [12] is 0.0672%. Besides, the viability change, negative = cytotoxic in assay [15] was -86.9% (active). In addition, the Potency result in assay [16] was “inactive”.

On to `COc1ccc2[nH]cc(CCNC(C)=O)c2c1`, for which the compound was classed as inactive in assay [1], in [8], in assay [11], in assay [14] and in assay [19]. In addition, the Potency in assay [3], in [17], in assay [4], in assay [5], in assay [6] and in [18] was greater than 92 µM each time. Also, the Potency in assay [9] is > 46 µM and > 20.6 µM; in [10], > 46 µM and > 20.6 µM. The activity change, negative = inhibition in [7] (at 17.2 µM (top of the series)) is -17.4%; in [7] (at 38 µM (top of the series)), 14.9%. The activity change, negative = cytotoxicity in assay [12] is -15.6% and 3.75%. In addition, the Potency result in [13], in [15] and in [16] was “inactive” each time.

`NCCCCCC(=O)O`: the compound was called inactive in assay [1], in assay [8] and in assay [11]. The Potency entry in assay [2] and in assay [16] was “inactive” in each case. Further, the figures for the activity change, negative = inhibition in assay [7] (at 17.2 µM (top of the series)) and in assay [7] (at 38 µM (top of the series)) were -9.25% and 21.3%, respectively. The Potency is > 46 µM and > 20.6 µM in [9]; > 46 µM and > 20.6 µM in assay [10].

With `CC[N+](CC)(CC)CCOc1cccc(OCC[N+](CC)(CC)CC)c1OCC[N+](CC)(CC)CC`, the result in [1], in assay [8] and in [11] was inactive. Also, the Potency entry in [2] and in assay [16] was “inactive” in each case. Further, the activity change, negative = inhibition in [7] (at 17.2 µM (top of the series)) is -15.9%; in assay [7] (at 38 µM (top of the series)), -22%. The Potency in assay [9] was > 46 µM and > 20.6 µM; in assay [10] it was > 46 µM and > 20.6 µM.

Consider `CN1CCN(CCCN2c3ccccc3Sc3ccc(Cl)cc32)CC1`, for which the outcome in [1], in assay [8] and in assay [11] was inactive. In addition, the Potency in [2] is 1 µM (active) and 2.51 µM (active). Also, the activity change, negative = inhibition in assay [7] (at 17.2 µM (top of the series)) was -28.9%. In assay [16], the Potency entry was “inactive”.

As to `CS(=O)(=O)Nc1ccc([N+](=O)[O-])cc1Oc1ccccc1`, the call in assay [1], in assay [8] and in assay [11] was inactive. For the same compound, the Potency in assay [2] was 15.8 µM (active) and 12.6 µM (active). In addition, the activity change, negative = inhibition in [7] (at 17.2 µM (top of the series)) is -5.4% and -1.94%. In addition, the Potency entry in assay [16] is “inactive”.

`O=c1[nH]cc(F)c(=O)[nH]1`: the compound was classed as inactive in assay [1], in [8], in assay [11], in assay [14] and in assay [19]. For the same compound, the Potency result in assay [2] and in assay [16] was “inactive” in each case. In addition, the Potency in assay [3] is greater than 92 µM; in assay [17], greater than 92 µM; in [4], greater than 92 µM; in [5], greater than 92 µM; in assay [6], greater than 92 µM; in assay [18], 9.55 µM. Moreover, the Potency was greater than 46 µM in [9], greater than 46 µM in assay [10], 0.316 µM (active) in assay [13] and 15.8 µM (active) in assay [15]. For the same compound, the activity change, negative = inhibition in [7] (at 38 µM (top of the series)) was 18.8%. For the same compound, the activity change, negative = cytotoxicity in assay [12] was -18.1%.

Consider `Cn1c(=O)c2c(ncn2C)n(C)c1=O`, for which the compound was called inactive in assay [1], in assay [8], in [11], in [14] and in assay [19]. Also, the Potency entry in [2], in [13], in assay [15] and in assay [16] was “inactive” each time. Also, the Potency in [3], in assay [17], in [4], in assay [5], in assay [6] and in [18] was greater than 92 µM in each case. In addition, the Potency in [9] and in [10] was greater than 46 µM each time. In addition, in assay [7] (at 38 µM (top of the series)), the activity change, negative = inhibition was 3.94%. Further, the activity change, negative = cytotoxicity in assay [12] was 4.95%.
